Results taken from ChEMBL document CHEMBL3988442, “University of Dundee, Small-Polar-MMV Screening Library” (2021).
Among all 48,000 compounds or so, about 13,000 (27%) showed an effect of 50% or more. This is one part of the list.

system: Wolbachia pipientis; test: Anti-Wolbachia Cell-Based Screen; format: functional; set-up: scale not given: in the data most compounds retested in dose-response had high values; conditions: 5 µM

SMILES | Percent Effect
Cc1cc(C(C)NC(=O)c2ccc(O)nc2)c(C)o1 (centres undefined) | 2.609%
CN(C)c1ccc(C(=O)NCC2(c3ccccc3)CCOCC2)cc1 | 9.489%
Cc1ncc(CN2CCC3(CC2)CC(=O)N(C)C3)cn1 | -13.29%
COc1cc(OC)cc(N2CCC(NCc3cc[nH]n3)C2)c1 (centres undefined) | -8.563%
Cc1cc(CNc2ccc(C(F)(F)F)cc2)no1 | 98.51%
O=C1COc2cc(C(=O)N3CCCC(n4ccnc4)C3)ccc2N1 (centres undefined) | -12.82%
N#Cc1ccnc(N2CCN(CC(O)c3cccc(F)c3)CC2)c1 (centres undefined) | -9.554%
CCn1nccc1S(=O)(=O)N1CCC2(CCCN(C(C)C)C2=O)C1 (centres undefined) | -32.08%
CC(=O)N1Cc2ccccc2CC1C(=O)Nc1ccc(N(C)C)cn1 (centres undefined) | -0.765%
Cn1cnc2c1C(COCC1CCOCC1)CN(c1ncccn1)C2.O=C(O)C(F)(F)F.O=C(O)C(F)(F)F (centres undefined) | -12.76%
COc1cccc(CNCc2ccnc(N3CCOCC3)c2)c1OC | 119.8%
Cn1ncc2c1C(COCC1CC1)CN(C(=O)c1ccoc1)C2 (centres undefined) | 107.9%
OC(CN1CCCCc2ccccc21)Cn1cccn1 (centres undefined) | -5.145%
Cc1cc(CN2CCCC2)cc(Oc2ccc(C(F)(F)F)cn2)c1 | 9.077%
COc1cc(CCC(=O)N2CCC(c3cc4ncccc4[nH]3)CC2)on1 | 86.08%
NCCN1C(=O)CC[C@H]2CN(Cc3ccc4occc4c3)CC[C@H]21 | -1.233%
CS(=O)(=O)Cc1nc(CN2CCC(C(F)(F)F)CC2)cs1 | -5.539%
COCC1CN(Cc2ccc(C)o2)Cc2ncn(CC3CC3)c21 (centres undefined) | 4.542%
CC1CCN(CCNC(=O)c2cncnc2C(C)C)CC1 | -7.999%
COCCN1CCC(CNC(=O)C2(C#N)CCCCC2)CC1 | -10.25%
Cn1ccnc1CNC(=O)Nc1ccc(OC2CCC2)c(F)c1 | 1.11%
CCn1c(N)nc2cc(C(=O)N3CCC(N4CCCC4)CC3)cnc21 | -1.571%
Cc1cc(CNC(=O)N2CCN(c3nc(C)c(C)s3)CC2)no1 | -6.921%

SMILES | Percent Effect
Cc1nn(C)c(C)c1CN(C)C(C(=O)O)c1ccc(F)cc1F (centres undefined) | 99.54%
Cc1ncsc1CN(C)C(=O)CC1CCOc2ccccc21 (centres undefined) | 5.103%
CN1[C@H]2CC[C@@H]1CN(C(=O)c1ccc(-c3ccccc3)[nH]1)CC2 | 114.3%
CCOc1cc(C(=O)N2CC=C(c3ccc(O)cc3)CC2)ccn1 | -12.82%
Cc1nnc(C(C)N2CCc3[nH]c4ccccc4c3C2)o1 (centres undefined) | 119.5%
CN(Cc1ccc2c(c1)OCO2)Cc1cscn1 | 9.115%
COc1ncccc1CNC(=O)NC1CCOc2ccccc21 (centres undefined) | 3.95%
COCc1cc(N2CCN(Cc3ccncc3)CC2)n2nccc2n1 | 2.178%
Cc1nn(C)c(Cl)c1C1CCCN1C(=O)c1ccnc(N(C)C)c1 (centres undefined) | 115.9%
COc1ccc(C)cc1C1(CNc2cncc(Cl)n2)CCOCC1 | -4.03%
CN(C)C(=O)N1CCOCC2(CCN(c3ccccn3)C2)C1.O=C(O)C(F)(F)F (centres undefined) | -12.67%
CSC(C)C(=O)N(C)C1CCN(c2ccc(Cl)cc2)CC1 (centres undefined) | -5.322%
CC(C)C(C(=O)NC1CCOCC1)n1cnc2cc(F)c(F)cc21 (centres undefined) | 3.744%
CCn1ncc2c1C(COC)CN(Cc1ccco1)C2 (centres undefined) | 102.5%
COc1ccc(-c2cnc(NC(C)=O)[nH]2)cc1 | -6.695%
O=C(O)C(F)(F)F.c1cnc(N2CC[C@@H](OCC3CC3)[C@@H]2Cc2cccnc2)nc1 | 125.6%
O=C(O)C(F)(F)F.O=C(O)C(F)(F)F.O=C(O)c1c(-c2ccncc2)ncc2c1CCN(C1CCOC1)C2 (centres undefined) | -10.9%
COc1cc(N2CCC3(CC2)CCN(c2cccnc2)C3=O)ncn1.O=C(O)C(F)(F)F | -8.044%
O=C(O)C(F)(F)F.OCCN1CCC(F)(F)C2(CCN(c3cnccn3)C2)C1 (centres undefined) | 101.7%
CN(C)CCn1nc(C2CCN(S(=O)(=O)N(C)C)C2)c2cccnc21 (centres undefined) | 111.8%
O=C(NCCc1cccc(F)c1)NCC(O)c1cccc(F)c1 (centres undefined) | 4.017%
CC(C)Cc1ncc2c(n1)CN(c1nccc(NC(C)C)n1)C2 | -6.813%
NC(=O)Cn1ccnc1C1CCCN(CCSc2ccccc2)C1 (centres undefined) | 0.1316%

SMILES | Percent Effect
COCCn1ccc2cc(C(=O)N3CCN(S(C)(=O)=O)CC3)ccc21 | 125.8%
C/C(NC(=O)c1ccco1)=C1/C(=O)C[C@@H]2[C@H]1C2(C)C | 112.1%
O=C(NCCn1cccn1)Nc1cc(C(=O)N2CCOCC2)ccc1Cl | -1.545%
CCc1noc(C(C)N(C)CC(=O)Nc2c(C)cccc2C)n1 (centres undefined) | -11.68%
Cc1cc(C(=O)N2CCN(c3nc4c(F)cccc4s3)CC2)no1 | 123.7%
CNC(=O)c1ccc(C2CN(C(=O)c3scnc3C)CCO2)nc1 (centres undefined) | 111.8%
O=C(NCCCn1cccn1)NCC(c1ccco1)N1CCCC1 (centres undefined) | 116.5%
O=S(=O)(NCCNc1cc(-n2cccn2)ncn1)c1cccs1 | 12.03%
Cc1c2ncn(CC(=O)NC(C)C)c(=O)c2nn1C | -0.5924%
COc1ccc(C(=O)N(C)Cc2cc(C)on2)c(OC)c1 | -3.822%
CCC(=O)NCC(Cc1cccc(F)c1)n1cccc1 (centres undefined) | -1.872%
CCc1cnc(NCC(CC)N2CCOCC2)nc1 (centres undefined) | 14.29%
OCCCNC1CCc2cc3c(cc21)OCCO3 (centres undefined) | 0.5317%
Cc1ccc(CN(C(=O)C(C)NC(N)=O)C2CC2)cc1C (centres undefined) | 10.7%
CN1CCC(NC(=O)CCCc2cc(Cl)sc2Cl)C1=O (centres undefined) | -5.326%
Cc1occc1C(=O)N1CCC2(CCN(Cc3nccs3)CC2)C1 | 13.46%
c1cncc(COCC2CN(Cc3ccco3)Cc3nccn3C2)c1 (centres undefined) | 6.885%
COCCC1(C(=O)O)CCCN(CC(=O)NCCc2ccccc2)C1 (centres undefined) | -1.604%
CN1CCN(Cc2cn3c(n2)CN(Cc2ccncc2)CC3)CC1 | 100.2%
COc1ncccc1CNCc1c(C(C)C)nn(C)c1OC | 1.463%
Cc1nccn1-c1cc(CNC(=O)CCC2CCCO2)ccn1 (centres undefined) | 10.65%
Cc1ccc2nc(CN(C)Cc3ccc(C)o3)cc(=O)n2c1 | 4.444%
Cc1cc(NC2CCN(c3ccc(F)cc3)CC2)n2nc(C)cc2n1 | -5.138%
